± gives the uncertainty stated by the source.
test system: HEK293T-Rex XBP1-RLuc; experiment: XBP1-RLuc splicing reporter activation, triplicate, relative to 500 nM thapsigargin (% of thapsigargin); higher = stronger IRE1/XBP1s reporter activation; settings: 6.8 µM; 18 h; screen: confirmation
Protocol: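 HEK293T-Rex cells stably expressing the ERSE-firefly luciferase (BiP promoter, ATF6-preferring) or XBP1-splicing Renilla luciferase (IRE1/XBP1s) reporter, 1536-well plates, compound at 6.8 µM for 18 hr at 37 °C; luminescence read […] and expressed as % activation = 100*(compound - median DMSO)/(median 500 nM thapsigargin - median DMSO). Primary screen was single-pass; confirmation screen in triplicate (mean ± SD).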

Going from `Oc1ccc(/C=N/Nc2cccc3cccnc23)c(O)c1` to `Cc1ccc(C)c(/C=N/Nc2nncc3ccccc23)c1`, the “XBP1-RLuc splicing reporter activation” value falls from 26 ± 1.3 to 5.57 ± 0.69.

`CCN(CC)c1ccc(NC(=O)c2cccc(OC)c2)cc1` and `COc1ccc(C(=O)Nc2nnc(-c3cccs3)s2)cc1` are within error of each other in “XBP1-RLuc splicing reporter activation” value: 0.922 ± 1.9 for the first, 0.956 ± 0.85 for the second.

First: CCOc1cccc(/C=C2\NC(=S)N(C)C2=O)c1O
Second: CCOc1cc(/C=C2/NC(=O)N(Cc3ccc(F)cc3)C2=O)ccc1O
The “XBP1-RLuc splicing reporter activation” value of the first is lower: -2.09 ± 0.54 for the first, 33.6 ± 2.1 for the second.

Going from `OCCNc1nc(Nc2ccc(Cl)c(Cl)c2)nc2ccccc12` to `C(=N/Nc1nnc2c(n1)[nH]c1ccccc12)/c1c[nH]c2ccccc12`, the “XBP1-RLuc splicing reporter activation” value falls from 42.7 ± 1.8 to 9.3 ± 1.4.

`Cc1ccc2nc(/C(C#N)=C/c3ccc(O)c(O)c3)[nH]c2c1` and `O=C1NC(=Nc2ccc(F)cc2)S/C1=C\c1ccc(O)c(O)c1` are within error of each other in “XBP1-RLuc splicing reporter activation” value: 16.5 ± 0.47 for the first, 17.4 ± 1.8 for the second.

Going from `COc1ccc(-n2nnnc2SCC(N)=O)c(OC)c1` to `COc1cc2ccccc2cc1C(=O)N/N=C/c1cccs1`, the “XBP1-RLuc splicing reporter activation” value falls from 13.9 ± 1.2 to 3.81 ± 0.66.

`O=C(COC(=O)c1ccc(O)c(O)c1)Nc1nc(-c2ccccc2)cs1` and `Cc1ccc(O)c(NC(=O)CSc2ccccc2)c1` are within error of each other in “XBP1-RLuc splicing reporter activation” value: 18.6 ± 3.9 for the first, 10.5 ± 5.2 for the second.

First: COC(=O)c1c(NC(=O)CCl)sc(C(=O)Nc2cccc([N+](=O)[O-])c2)c1C
Second: Cc1ccc(O)c(NC(=O)c2cc(-c3cccs3)on2)c1
The “XBP1-RLuc splicing reporter activation” value of the first is lower: 12.1 ± 0.46 for the first, 22.7 ± 1.2 for the second.

Compared with `CCCCNC(=O)c1cc(-c2cccs2)on1`, `N#Cc1c(NC(=O)c2ccc3c(c2)OCO3)sc2c1CCCC2` is lower in “XBP1-RLuc splicing reporter activation” value: 9.51 ± 1.7 for the first, 2.57 ± 0.57 for the second.

First: Nc1ccc2nc(-c3ccc(Cl)cc3)[nH]c2c1
Second: Nc1ccc2nc(/C=C/c3ccco3)[nH]c2c1
The “XBP1-RLuc splicing reporter activation” value of the first is lower: 8.9 ± 0.25 for the first, 17.8 ± 0.14 for the second.
